The sequences below were run against ZNF24 (assay: pooled miR-30 sensor sort-seq; sequence = guide strand). Conditions: shRNA.
In the case of TCTTCTACTAGTACTTCCCGTT, the sensor-assay potency score (higher = more potent) is reported as 0.168.
With TAATGCTGAAGGAAGCTCCTGC the sensor-assay potency score (higher = more potent) was 0.616.
TTTGTGTGCGTCTCTGGCCTGA showed a sensor-assay potency score (higher = more potent) of -0.444.
In the case of TTCTGCATTGTGTCTTCTCTGA, the sensor-assay potency score (higher = more potent) is reported as 0.000948.
Sequence TAAGTATTGAATCTTCTTCCAC has a sensor-assay potency score (higher = more potent) of -0.673.
With AAAAATTTGAGGAACACCCATA the sensor-assay potency score (higher = more potent) was -0.922.
With TAAAAATTTGAGGAACACCCAT the sensor-assay potency score (higher = more potent) was -0.488.
TTCACTCTCCAAATCCTCCAGC showed a sensor-assay potency score (higher = more potent) of -0.297.
In the case of TTGAGGAACACCCATACTGAGA, the sensor-assay potency score (higher = more potent) is reported as -1.26.
TAGTGCTCCATTTTCAGTCCTA showed a sensor-assay potency score (higher = more potent) of 0.194.
Work on TGGATGATGATCTCGAACCCAA yielded a sensor-assay potency score (higher = more potent) of -0.874.
In the case of TTTCTCTTTCTTTCAAACCTGC, the sensor-assay potency score (higher = more potent) is reported as 0.00433.

Each sequence was assayed against ZNF250 in the same assay as above. Conditions: shRNA.
TGTATGTATCTTGTGATGCTGA gave a sensor-assay potency score (higher = more potent) of -0.256.
For TGTATTTTGACTCTCTCCCTTG, the sensor-assay potency score (higher = more potent) was -0.459.
TAAGACCTGAACTTCACGGTGG showed a sensor-assay potency score (higher = more potent) of 0.671.
In the case of TTGTCTGAGTAGTCACTCCACA, the sensor-assay potency score (higher = more potent) is reported as -0.51.
Sequence TTAACAGAGACTTCTCTTGGGC has a sensor-assay potency score (higher = more potent) of -0.0398.
TGTCTTGTTGTGTACAGGCTGT gave a sensor-assay potency score (higher = more potent) of -0.552.
In the case of TTACTAAGGACTGAGCTCTGGC, the sensor-assay potency score (higher = more potent) is reported as 0.163.

Source: the OligoGym collection
Further: reference of the scale not given here.
